Source: paper PMC5540273 (PLoS ONE, 2017)

Key:
Settings in all cases: concentration: 1 μM,replicates: in singlicate; n = 1
LCK = system: LCK
LIMK1 = system: LIMK1
LIMK2 = system: LIMK2
LKB1 = system: T1, LKB1
T1 construct: gene STK11

LOK = system: T2, LOK
T2 construct: gene STK10

LRRK2 = system: LRRK2
LTK = system: LTK
LYN = system: LYN
LZK = system: T3, LZK
T3 construct: gene MAP3K13

MAK = system: MAK
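Further: KINOMEscan kinase panel screen.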

| Compound | %Inh (LCK) [%] | %Inh (LIMK1) [%] | %Inh (LIMK2) [%] | %Inh (LKB1) [%] | %Inh (LOK) [%] | %Inh (LRRK2) [%] | %Inh (LTK) [%] | %Inh (LYN) [%] | %Inh (LZK) [%] | %Inh (MAK) [%] |
| --- | --- | --- | --- | --- | --- | --- | --- | --- | --- | --- |
| CCNCC(Cc1ccccc1)NC(=O)c1cc(Br)c(-c2ccnc3[nH]ccc23)s1.Cl.Cl (stereo not shown) [GSK1383280] | 11 | 21 | 23 | 0 | 0 | 0 | 0 | 0 | 0 | 44 |
| C[C@@H](Oc1cc(-n2cnc3ccc(-c4ccncc4)cc32)sc1C(N)=O)c1ccccc1Cl [GSK483724] | 40 | 20 | 0 | 0 | 92.2 | 8 | 25 | 0 | 0 | 29 |
| COc1cccc(C2=C(Nc3cccc(Cl)c3)C(=O)NC2=O)c1 [SB-341556] | 15 | 67 | 0 | 0 | 9 | 83 | 86 | 0 | 0 | 0 |
| NC(=O)c1ccc(-c2cc3ncnc(SCC(=O)O)c3s2)cc1 | 2 | 0 | 21 | 18 | 0 | 11 | 0 | 23 | 2 | 45 |
| Cn1ccc2ncnc(Oc3ccc(NC(=O)Nc4ccnc(C(F)(F)F)c4)c(Cl)c3)c21 | 0 | 16 | 0 | 8 | 94 | 0 | 100 | 6 | 7 | 5 |
| CS(=O)(=O)Nc1ccc(-c2ccnc3[nH]ccc23)cc1 [GSK993273] | 25 | 0 | 13 | 0 | 0 | 35 | 0 | 0 | 8 | 0 |
| CCCC(=O)Nc1n[nH]c2ncccc12 [SB-601436] | 14 | 0 | 0 | 0 | 3 | 0 | 4 | 0 | 0 | 7 |
| Cn1ccc2ncnc(Oc3ccc(NC(=O)Nc4cccc(C(F)(F)F)c4)c(F)c3)c21 | 75 | 0 | 2 | 0 | 99.9 | 31 | 84 | 24 | 0 | 27 |
| CC(=O)Nc1ccc(-c2cc3ncnc(SCC(=O)O)c3s2)cc1 | 1 | 0 | 0 | 0 | 5 | 0 | 0 | 9 | 0 | 52 |
| CC(C(=O)NC1CCN(c2ccnc(Nc3ccc(F)cc3)n2)C1)c1ccc(Cl)cc1 (stereo not shown) [GSK1379713] | 22 | 0 | 0 | 0 | 0 | 14 | 0 | 0 | 0 | 12 |
| COC(=O)Nc1nc2cc(Oc3ccc(NC(=O)Nc4cc(C(F)(F)F)ccc4Cl)cc3)ccc2[nH]1.Cl [GW697465] | 98.9 | 11 | 0 | 14 | 99.7 | 11 | 36 | 75 | 44 | 20 |
| COc1cc2nccc(Nc3ccc(Oc4ccccc4)cc3)c2cc1OC.Cl [GI261656] | 99.2 | 0 | 14 | 13 | 0 | 0 | 0 | 71 | 5 | 1 |
| COC(=O)c1cccc(NC(=O)NC2CCN(c3ccnc(NCc4ccc(F)cc4)n3)CC2)c1 [GSK1379860] | 4 | 4 | 0 | 0 | 0 | 8 | 0 | 0 | 0 | 28 |
| C[C@@H](Oc1cc(-n2cnc3cc(-c4cnn(C)c4)ccc32)sc1C(N)=O)c1ccccc1Cl [GSK580432] | 94.8 | 0 | 0 | 57 | 99.9 | 68 | 25 | 38 | 0 | 0 |
| Cc1n[nH]c2cc(Nc3ccnc(Nc4cccc(CN5CCOCC5)c4)n3)ccc12 [GW682569] | 71 | 9 | 5 | 17 | 0 | 0 | 1 | 25 | 31 | 20 |
| C[C@@H](Oc1cc(-n2cnc3cc(-c4ccncc4)ccc32)sc1C(N)=O)c1ccccc1Cl [GSK479719] | 54 | 31 | 0 | 0 | 99.8 | 4 | 0 | 0 | 0 | 0 |

| Compound | %Inh (LCK) [%] | %Inh (LIMK1) [%] | %Inh (LIMK2) [%] | %Inh (LKB1) [%] | %Inh (LOK) [%] | %Inh (LRRK2) [%] | %Inh (LTK) [%] | %Inh (LYN) [%] | %Inh (LZK) [%] | %Inh (MAK) [%] |
| --- | --- | --- | --- | --- | --- | --- | --- | --- | --- | --- |
| CC(=O)Nc1nc2cnc(Nc3cc(NC(=O)c4cccc(CC(C)(C)C#N)c4)ccc3C)nc2s1 | 72 | 0 | 2 | 1 | 55 | 9 | 2 | 58 | 15 | 0 |
| CN(c1ccc2c(c1)nc(NCc1ccc(F)cc1)n2C)c1ccnc(Nc2ccc(CS(C)(=O)=O)cc2)n1.Cl [GW813244] | 67 | 33 | 0 | 29 | 99.5 | 0 | 48 | 68 | 0 | 2 |
| Cn1ccc2ncnc(Oc3ccc(NC(=O)Nc4cccc(C(F)(F)F)c4)c(Cl)c3)c21 | 79 | 0 | 0 | 11 | 99.9 | 0 | 56 | 63 | 0 | 28 |
| Cn1ccc2ncnc(Oc3ccc(NC(=O)Nc4cnn(C(C)(C)C)c4)c(Cl)c3)c21 | 71 | 1 | 8 | 9 | 99.9 | 0 | 12 | 71 | 0 | 0 |
| CCn1c(-c2nonc2N)nc2cncc(CNC3CCNCC3)c21.Cl [SB-747651] | 0 | 14 | 13 | 0 | 0 | 43 | 25 | 0 | 8 | 29 |
| O=C1NCCc2[nH]c(-c3ccncc3)cc21 | 9 | 5 | 2 | 0 | 6 | 31 | 0 | 0 | 2 | 21 |
| N#Cc1cccc(C(=O)NC2CCN(c3ccnc(Nc4ccc(F)cc4)n3)C2)c1 (stereo not shown) [GSK1379708] | 22 | 0 | 0 | 0 | 0 | 0 | 0 | 0 | 0 | 18 |
| Cc1ccn2nc(-c3ccc(F)cc3)c(-c3ccncc3)c2c1.Cl [GW457859] | 12 | 0 | 0 | 10 | 0 | 0 | 0 | 0 | 44 | 17 |
| CCN1CCN(CCCC(=O)Nc2n[nH]c3nc(-c4ccc(O)cc4)c(Br)cc23)CC1 [SB-731579] | 66 | 0 | 0 | 23 | 13 | 0 | 20 | 0 | 0 | 35 |
| CC(C)c1nc(-c2cccc(NS(=O)(=O)c3ccccc3)c2)c(-c2ccnc(Nc3ccc4c(c3)CN(C)CC4)n2)s1 [GSK1649598] | 99.8 | 100 | 100 | 0 | 97.5 | 0 | 5 | 98 | 45 | 53 |
| CCn1c(-c2nonc2N)nc2cncc(Br)c21 [SB-738004] | 0 | 0 | 5 | 19 | 9 | 45 | 0 | 13 | 41 | 28 |
| Cc1ccc(CC(=O)N2CCc3cc(-c4cn(C)c5ncnc(N)c45)ccc32)cc1 [GSK2634758] | 38 | 0 | 0 | 19 | 87 | 0 | 24 | 23 | 24 | 4 |
| CS(=O)c1ccc(-c2coc3ccc(-c4n[nH]c(=O)o4)cc23)cc1 (stereo not shown) | 0 | 0 | 0 | 16 | 99.7 | 13 | 0 | 16 | 2 | 0 |
| CC(=O)c1c(-c2ccncc2)[nH]c(-c2ccncc2)c1C [GW493036] | 0 | 0 | 1 | 0 | 0 | 26 | 0 | 0 | 42 | 34 |
| O=c1[nH]cc(-c2ccc(O)cc2)c2sc(-c3ccncc3)cc12 [GSK1033723] | 7 | 0 | 23 | 13 | 0 | 0 | 0 | 0 | 4 | 31 |
